# Columns and labels:
# Conditions in all cases: concentration: 1 μM, replicates: in singlicate; n = 1
# IRAK1 = test system: IRAK1
# IRAK3 = test system: IRAK3
# IRAK4 = test system: IRAK4
# ITK = test system: ITK
# [1] = test system: JAK1(JH1domain-catalytic)
# [2] = test system: JAK1(JH2domain-pseudokinase)
# [3] = test system: JAK2(JH1domain-catalytic)
# [4] = test system: JAK3(JH1domain-catalytic)
# JNK1 = test system: T1, JNK1
# T1 construct: gene MAPK8
# JNK2 = test system: T2, JNK2
# T2 construct: gene MAPK9
# 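Also: KINOMEscan kinase panel screen.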
smiles,measurement,setting,value
Nc1ncnc2occ(-c3ccc4c(c3)CCN4C(=O)Cc3cc(F)ccc3F)c12 [GSK2645446],%Inh,IRAK1,0%
same,%Inh,IRAK3,0%
same,%Inh,IRAK4,0%
same,%Inh,ITK,0%
same,%Inh,[1],0%
same,%Inh,[2],0%
same,%Inh,[3],0%
same,%Inh,[4],0%
same,%Inh,JNK1,0%
same,%Inh,JNK2,0%
CNCc1ccc2nc(NC(=O)c3ccc(C(C)(C)C)cc3)cn2c1,%Inh,IRAK1,13%
same,%Inh,IRAK3,0%
same,%Inh,IRAK4,0%
same,%Inh,ITK,0%
same,%Inh,[1],0%
same,%Inh,[2],17%
same,%Inh,[3],3%
same,%Inh,[4],3%
same,%Inh,JNK1,18%
same,%Inh,JNK2,6%
O=c1cc(N2CCOCC2)nc2n(Cc3ccccc3F)ccn12 [GSK2297428],%Inh,IRAK1,0%
same,%Inh,IRAK3,0%
same,%Inh,IRAK4,0%
same,%Inh,ITK,15%
same,%Inh,[1],10%
same,%Inh,[2],0%
same,%Inh,[3],0%
same,%Inh,[4],0%
same,%Inh,JNK1,1%
same,%Inh,JNK2,11%
COc1ccc2cc(-c3nc(-c4ccccc4C(C)C)[nH]c3-c3ccncc3)ccc2c1 [SB-660566],%Inh,IRAK1,23%
same,%Inh,IRAK3,0%
same,%Inh,IRAK4,42%
same,%Inh,ITK,8%
same,%Inh,[1],11%
same,%Inh,[2],0%
same,%Inh,[3],100%
same,%Inh,[4],0%
same,%Inh,JNK1,23%
same,%Inh,JNK2,44%
CSc1ccc(-c2nc3n(c2-c2ccncc2)CCC3)cc1 [SKF-105561],%Inh,IRAK1,21%
same,%Inh,IRAK3,0%
same,%Inh,IRAK4,6%
same,%Inh,ITK,12%
same,%Inh,[1],8%
same,%Inh,[2],15%
same,%Inh,[3],4%
same,%Inh,[4],0%
same,%Inh,JNK1,31%
same,%Inh,JNK2,49%
O=C(Nc1n[nH]c2cc(-c3ccsc3)ccc12)C1CC1 [SB-732932],%Inh,IRAK1,3%
same,%Inh,IRAK3,22%
same,%Inh,IRAK4,9%
same,%Inh,ITK,0%
same,%Inh,[1],0%
same,%Inh,[2],4%
same,%Inh,[3],8%
same,%Inh,[4],0%
same,%Inh,JNK1,36%
same,%Inh,JNK2,25%
Cc1nccc(-c2c(-c3ccc(F)cc3)ncn2CCCN2CCOCC2)n1.Cl [SB-282975],%Inh,IRAK1,39%
same,%Inh,IRAK3,0%
same,%Inh,IRAK4,30%
same,%Inh,ITK,24%
same,%Inh,[1],0%
same,%Inh,[2],17%
same,%Inh,[3],37%
same,%Inh,[4],9%
same,%Inh,JNK1,13%
same,%Inh,JNK2,40%
Fc1ccc(-c2nc3n(c2-c2ccncc2)CCS3)cc1 [GI98581],%Inh,IRAK1,3%
same,%Inh,IRAK3,4%
same,%Inh,IRAK4,0%
same,%Inh,ITK,5%
same,%Inh,[1],10%
same,%Inh,[2],0%
same,%Inh,[3],0%
same,%Inh,[4],0%
same,%Inh,JNK1,73%
same,%Inh,JNK2,96.2%
COc1ccc(-c2coc3ccc(-c4nnc(C)o4)cc23)cc1,%Inh,IRAK1,0%
same,%Inh,IRAK3,0%
same,%Inh,IRAK4,9%
same,%Inh,ITK,0%
same,%Inh,[1],15%
same,%Inh,[2],0%
same,%Inh,[3],3%
same,%Inh,[4],0%
same,%Inh,JNK1,0%
same,%Inh,JNK2,0%
Cc1cccc2c(-c3ccncn3)c(-c3ccc(F)cc3)nn12 [GW515532],%Inh,IRAK1,0%
same,%Inh,IRAK3,8%
same,%Inh,IRAK4,3%
same,%Inh,ITK,7%
same,%Inh,[1],5%
same,%Inh,[2],6%
same,%Inh,[3],36%
same,%Inh,[4],0%
same,%Inh,JNK1,33%
same,%Inh,JNK2,74%
CC[C@@H]1CO[C@H](C(=O)Nc2ccccc2)CN1c1cc(-c2ccc3c(N)n[nH]c3c2)nc(NC)n1 [GSK2376236],%Inh,IRAK1,0%
same,%Inh,IRAK3,5%
same,%Inh,IRAK4,0%
same,%Inh,ITK,3%
same,%Inh,[1],11%
same,%Inh,[2],0%
same,%Inh,[3],0%
same,%Inh,[4],0%
same,%Inh,JNK1,0%
same,%Inh,JNK2,17%
c1ccc(-c2ccnc3[nH]ccc23)cc1 [SB-693578],%Inh,IRAK1,64%
same,%Inh,IRAK3,0%
same,%Inh,IRAK4,43%
same,%Inh,ITK,18%
same,%Inh,[1],1%
same,%Inh,[2],2%
same,%Inh,[3],69%
same,%Inh,[4],76%
same,%Inh,JNK1,32%
same,%Inh,JNK2,0%
CNc1nc(-c2ccc3c(N)n[nH]c3c2)cc(N2C[C@@H](C(=O)NC3CCCCC3)OC[C@H]2C)n1 [GSK2375584],%Inh,IRAK1,21%
same,%Inh,IRAK3,0%
same,%Inh,IRAK4,0%
same,%Inh,ITK,10%
same,%Inh,[1],11%
same,%Inh,[2],0%
same,%Inh,[3],0%
same,%Inh,[4],0%
same,%Inh,JNK1,3%
same,%Inh,JNK2,0%
COc1ccc(Nc2nccc(N3CCC(NC(=O)c4cc5ccccc5s4)C3)n2)cc1 (centres unmarked) [GSK1379738],%Inh,IRAK1,37%
same,%Inh,IRAK3,15%
same,%Inh,IRAK4,19%
same,%Inh,ITK,8%
same,%Inh,[1],15%
same,%Inh,[2],0%
same,%Inh,[3],100%
same,%Inh,[4],0%
same,%Inh,JNK1,22%
same,%Inh,JNK2,10%
COc1ccc(Nc2nccc(-c3ccc(NC(=O)c4cc5cc(F)ccc5[nH]4)cc3)n2)cc1 [GSK1229496],%Inh,IRAK1,10%
same,%Inh,IRAK3,0%
same,%Inh,IRAK4,0%
same,%Inh,ITK,0%
same,%Inh,[1],0%
same,%Inh,[2],0%
same,%Inh,[3],18%
same,%Inh,[4],0%
same,%Inh,JNK1,4%
same,%Inh,JNK2,9%
O=C(Nc1n[nH]c2nc(-c3ccco3)c(Br)cc12)C1CCN(Cc2ccccc2)C1.O=C(O)[C@H](O)[C@@H](O)C(=O)O (centres unmarked) [SB-742034],%Inh,IRAK1,0%
same,%Inh,IRAK3,35%
same,%Inh,IRAK4,0%
same,%Inh,ITK,13%
same,%Inh,[1],0%
same,%Inh,[2],61%
same,%Inh,[3],23%
same,%Inh,[4],0%
same,%Inh,JNK1,37%
same,%Inh,JNK2,0%
CN1c2ccc(-c3ccc(C(N)=O)cc3)cc2-c2[nH]ncc2S1(=O)=O,%Inh,IRAK1,0%
same,%Inh,IRAK3,10%
same,%Inh,IRAK4,0%
same,%Inh,ITK,0%
same,%Inh,[1],0%
same,%Inh,[2],37%
same,%Inh,[3],27%
same,%Inh,[4],0%
same,%Inh,JNK1,0%
same,%Inh,JNK2,0%

# Reference: article PMC5540273 (PLoS ONE, 2017)
